# Data taken from PubChem BioAssay AID2517 (National Center for Advancing Translational Sciences (NCATS), 2010).
# Several values for one entry are separate records, joined by “and”; a condition that tells them apart may be missing. Identical values can stand only once. Hit rate of the full screen: of about 350,000 compounds, about 1,200 (0.34%) were called active. A call without a number means that no potency is given here. Inconclusive results (about 3%) are left out. The call rests on the fitted dose curve; in most records, active means well fitted inhibition curve with a large enough effect; inconclusive means small, poorly fitted or top-dose-only effect; inactive means no such curve, though single readings can be large or run the other way. The sample as a whole holds a higher share of actives than the screen did.
# Biological target: DNA repair nuclease/redox regulator APEX1 (Homo sapiens) (UniProt P27695)
# Test: qHTS Assay for Inhibitors of the Human Apurinic/apyrimidinic Endonuclease 1 (APE1); further: nearly all actives have a fitted effect of over 55% in size
# Conditions: recombinant APE1, TAMRA/BHQ-2 abasic DNA cleavage fluorescence; activity change, negative = inhibition: at 65.8 µM (top of the series)
# Summary of the method: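 Endonuclease cleavage of a quenched abasic-site DNA duplex (50 nM) by APE1 (0.75 nM) was tracked by TAMRA dequenching. Compounds were preincubated with enzyme 15 min at room temperature; data normalized to buffer-only and DMSO wells plus NSC13755 control.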
# Potency means the concentration at half of the fitted maximal effect.
# Sequence of DNA repair nuclease/redox regulator APEX1 (Homo sapiens) (P27695 whole entry, looked up): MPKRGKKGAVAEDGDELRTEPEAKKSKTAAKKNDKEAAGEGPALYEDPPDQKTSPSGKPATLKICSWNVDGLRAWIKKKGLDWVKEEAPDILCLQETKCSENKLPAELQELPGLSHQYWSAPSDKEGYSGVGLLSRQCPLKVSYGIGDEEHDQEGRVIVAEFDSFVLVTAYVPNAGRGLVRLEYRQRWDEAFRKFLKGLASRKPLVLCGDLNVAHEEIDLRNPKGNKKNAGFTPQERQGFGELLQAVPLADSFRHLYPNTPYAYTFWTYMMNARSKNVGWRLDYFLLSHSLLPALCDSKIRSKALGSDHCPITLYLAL
row,SMILES,Potency
1,C/C=C/C1=C(C(=O)O)N2C(=O)[C@@H](NC(=O)[C@H](N)c3ccc(O)cc3)[C@H]2SC1,inactive
2,CCCn1c(C)nc2c(NCCCCN(CC)CC)nc(C)nc21,inactive
3,COc1ccc(CC(N)C(=O)NC2C(O)[C@H](n3cnc4c(N(C)C)ncnc43)O[C@@H]2CO)cc1 (some centres undefined),inactive
4,Nc1ncnc2c1ncn2C1CC(O)C(CO)O1 (centres undefined),inactive
5,O=C(CN1CCN(S(=O)(=O)/C=C/c2ccccc2)CC1)NC(=O)NCc1ccco1,22.4 µM (active)
6,COCCNC(=O)c1snc2ccc(Cl)cc12,inactive
7,COc1ccc(Oc2ncc3nc(-c4ccc(F)cc4)c(=O)n(C)c3n2)cc1,inactive
8,COc1ccc(-c2nn(-c3ccccc3)cc2/C=C2/SC(=S)N(CCCC(=O)O)C2=O)c(C)c1,29.9 µM (active)
9,CC(C)C(=O)Nc1c(O)c2ccccc2[nH]c1=O,inactive
10,CCCCC/C=C\C/C=C\CCCCCCCCCC(=O)NCC(=O)O,inactive
11,O=C(CCNC(=O)c1ccccc1Cl)NN=Cc1ccco1,inactive
12,Cc1ccc(C(=O)NNc2ncnc3ccccc23)cc1,inactive
13,Cc1ccc(C(=O)NNC(=O)c2ccc3c(c2)OCCO3)cc1,inactive
14,c1ccc(CSc2nnc(-c3ccco3)c(-c3ccco3)n2)cc1,10 µM (active)
15,CO[C@H]1C=CO[C@@]2(C)Oc3c(C)c(O)c4c(O)c(c(/C=N/N5CCN(C)CC5)c(O)c4c3C2=O)NC(=O)/C(C)=C\C=C[C@H](C)[C@H](O)[C@@H](C)[C@@H](O)[C@@H](C)[C@H](OC(C)=O)[C@@H]1C,inactive
16,COc1c(O)cc2oc(-c3ccc(O)c(O)c3)cc(=O)c2c1O,7.08 µM (active)
17,COc1cccc(/C=C2/SC(=S)N(CC(=O)NC3C=CS(=O)(=O)C3)C2=O)c1 (centres undefined),inactive
18,COc1cccc(S(=O)(=O)NCc2ccc(C(=O)NCc3ccccn3)cc2)c1,inactive
19,C=C1C(=O)C23C(O)C1CCC2[C@]12COC3(O)C(O)C1C(C)(C)CC[C@H]2O (some centres undefined),inactive
20,OCCC(O)CO (centres undefined),inactive
21,CCOC(=O)C1=NOC(Cn2cc(C(C)=O)c(=O)[nH]c2=O)C1 (centres undefined),inactive
22,O=C(Nc1nc(-c2ccco2)c(-c2ccco2)s1)c1ccco1,inactive

row,SMILES,Potency
1,C=Cc1ccc(C(=O)N2CCCC(CCC(=O)N3CCN(c4ccccn4)CC3)C2)cc1 (centres undefined),0.67 µM (active)
2,C1CCC2OC2C1 (centres undefined),inactive
3,CSc1nnc(SCc2nc3sc(C(=O)O)c(C)c3c(=O)[nH]2)s1,25.1 µM (active)
4,C[N+](C)(CCCCCC[N+](C)(C)CCCN1C(=O)c2cccc3cccc(c23)C1=O)CCCN1C(=O)c2cccc3cccc(c23)C1=O,10 µM (active) and 4.74 µM (active)
5,Cn1cc(-c2nc3cnc(N4CCNCC4)nc3n(CCc3ccccc3)c2=O)c2ccccc21,inactive
6,C=CCOC(=O)COCCC(C)C,inactive
7,Cc1ccc(NC(=O)O[C@@H]2C(=O)c3cc(Br)ccc3O[C@H]2c2ccc3c(c2)OCO3)cc1Br,inactive
8,CC(C)(C)OC(=O)C1=C(CO)CS[C@@H]2[C@H](NC(=O)Cc3ccccc3)C(=O)N12,inactive
9,O=c1nc2s/c(=C\c3ccco3)c(=O)n2nc1Cc1ccccc1,4.47 µM (active)
10,O=C(Cc1c(O)c2ccccc2[nH]c1=O)NCc1ccccc1,inactive
11,Cc1cccc2c3c(ccc12)C1=C(C(=O)C3=O)C(C)CO1 (centres undefined),inactive
12,COc1ccc(/C=C(\C#N)C(=O)OCC(=O)N(C)C2CCS(=O)(=O)C2)cc1 (centres undefined),inactive
13,Cc1cccc(-c2cc(=O)c3cc(C)ccc3o2)c1,inactive
14,CN[C@@H]1[C@H](O[C@H]2[C@H](O[C@H]3[C@H](O)[C@@H](O)[C@H](N=C(N)N)[C@@H](O)[C@@H]3N=C(N)N)O[C@@H](C)[C@]2(O)CO)O[C@@H](CO)[C@H](O)[C@H]1O,inactive
15,CC[C@@]12C=C(/C=C/c3ccccc3)[C@](CC)(C1)[C@H](c1ccccc1)CC2=O,inactive
16,O=c1c(-c2cc(F)cc(F)c2)nc2cnc(Oc3ccccc3)nc2n1C[C@H]1CCCO1,inactive
17,Cc1ccc(C(=O)NNC(=O)c2cc3cc4ccccc4nc3s2)cc1,22.4 µM (active)
18,Cc1cc(C)cc(C(=O)NC2C(=O)N3C(C(=O)O)=C(CSc4nnc(C)s4)CSC23)c1 (centres undefined),inactive
19,CC/C=C/C/C=C/C/C=C/CCCCCCCC(=O)OCC,inactive
20,CC(C)C1=CC2=CC[C@@H]3[C@](C)(CO)CCC[C@]3(C)C2CC1 (some centres undefined),inactive
21,O=C(O)CC(C(=O)O)C(CC(=O)O)C(=O)O (centres undefined),inactive
22,COc1ccc2c(=O)cc(-c3ccccc3)oc2c1O,inactive
